# Measured values reported in the supplement of paper PMC7595190.
# What was measured:
# Test in all cases: CellTox Green cytotoxicity fluorescence relative to DMSO vehicle (fold of vehicle RFU); higher = more cell death (loss of membrane integrity), active = 2 or more
# CMK = test system: CMK
# Procedure, shortened: (§1)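 In 96-well black optical-bottom plates, MV4-11, CMK and Kasumi-1 cells were seeded at 4.0 × 10^4 cells per well together with CellTox Green reagent. Each well then received one compound from the Selleckchem apoptosis library, diluted in DMSO, at final 0.01, 0.1 or 1 µM, the vehicle being 0.1% DMSO. Incubation was at 37 °C under 5% CO2, with fluorescence measured (Ex 485 nm, Em 520 nm) at 24, 48 and 72 h. Cytotoxicity, which reflects loss of membrane integrity, is the fluorescence expressed as fold of the DMSO vehicle.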
# Kasumi-1 = test system: Kasumi-1
# Procedure, shortened: as §1
# MV4-11 = test system: MV4-11
# Procedure, shortened: as §1
SMILES,"CellTox Green cytotoxicity fluorescence (CMK; 0.01 µM, 24 h)","CellTox Green cytotoxicity fluorescence (CMK; 0.01 µM, 48 h)","CellTox Green cytotoxicity fluorescence (CMK; 0.01 µM, 72 h)","CellTox Green cytotoxicity fluorescence (CMK; 0.1 µM, 24 h)","CellTox Green cytotoxicity fluorescence (CMK; 0.1 µM, 48 h)","CellTox Green cytotoxicity fluorescence (CMK; 0.1 µM, 72 h)","CellTox Green cytotoxicity fluorescence (CMK; 1 µM, 24 h)","CellTox Green cytotoxicity fluorescence (CMK; 1 µM, 48 h)","CellTox Green cytotoxicity fluorescence (CMK; 1 µM, 72 h)","CellTox Green cytotoxicity fluorescence (Kasumi-1; 0.01 µM, 24 h)","CellTox Green cytotoxicity fluorescence (Kasumi-1; 0.01 µM, 48 h)","CellTox Green cytotoxicity fluorescence (Kasumi-1; 0.01 µM, 72 h)","CellTox Green cytotoxicity fluorescence (Kasumi-1; 0.1 µM, 24 h)","CellTox Green cytotoxicity fluorescence (Kasumi-1; 0.1 µM, 48 h)","CellTox Green cytotoxicity fluorescence (Kasumi-1; 0.1 µM, 72 h)","CellTox Green cytotoxicity fluorescence (Kasumi-1; 1 µM, 24 h)","CellTox Green cytotoxicity fluorescence (Kasumi-1; 1 µM, 48 h)","CellTox Green cytotoxicity fluorescence (Kasumi-1; 1 µM, 72 h)","CellTox Green cytotoxicity fluorescence (MV4-11; 0.01 µM, 24 h)","CellTox Green cytotoxicity fluorescence (MV4-11; 0.01 µM, 48 h)","CellTox Green cytotoxicity fluorescence (MV4-11; 0.01 µM, 72 h)","CellTox Green cytotoxicity fluorescence (MV4-11; 0.1 µM, 24 h)","CellTox Green cytotoxicity fluorescence (MV4-11; 0.1 µM, 48 h)","CellTox Green cytotoxicity fluorescence (MV4-11; 0.1 µM, 72 h)","CellTox Green cytotoxicity fluorescence (MV4-11; 1 µM, 24 h)","CellTox Green cytotoxicity fluorescence (MV4-11; 1 µM, 48 h)","CellTox Green cytotoxicity fluorescence (MV4-11; 1 µM, 72 h)"
CN1CCN(CCCNc2ncc(Cl)c(-c3cc4c(C(=O)NC5CC5)cccc4s3)n2)CC1,0.99 (inactive),0.985 (inactive),0.953 (inactive),0.97 (inactive),0.978 (inactive),0.95 (inactive),0.956 (inactive),0.993 (inactive),1 (inactive),0.943 (inactive),0.931 (inactive),0.891 (inactive),0.958 (inactive),0.947 (inactive),0.949 (inactive),0.953 (inactive),1.03 (inactive),1.01 (inactive),0.979 (inactive),0.976 (inactive),0.987 (inactive),0.956 (inactive),0.966 (inactive),0.965 (inactive),0.903 (inactive),0.93 (inactive),0.926 (inactive)
CC1(C)CCC(c2ccc(Cl)cc2)=C(CN2CCN(c3ccc(C(=O)NS(=O)(=O)c4ccc(N[C@H](CCN5CCOCC5)CSc5ccccc5)c(S(=O)(=O)C(F)(F)F)c4)cc3)CC2)C1 [Navitoclax],0.932 (inactive),0.931 (inactive),0.932 (inactive),1.24 (inactive),1.36 (inactive),1.36 (inactive),1.62 (inactive),2.39 (active),2.07 (active),1.04 (inactive),1 (inactive),1.05 (inactive),1.22 (inactive),1.53 (inactive),1.7 (inactive),1.57 (inactive),2.07 (active),2.11 (active),0.946 (inactive),1.02 (inactive),1.07 (inactive),1.04 (inactive),1.41 (inactive),1.67 (inactive),1.32 (inactive),2.56 (active),2.63 (active)
O=C(NS(=O)(=O)c1ccc(Br)s1)c1ccc(Cl)cc1Cl [Tasisulam],0.98 (inactive),0.972 (inactive),0.934 (inactive),0.99 (inactive),0.99 (inactive),0.959 (inactive),0.986 (inactive),1 (inactive),0.903 (inactive),1.02 (inactive),1.02 (inactive),1.01 (inactive),1.01 (inactive),0.99 (inactive),0.984 (inactive),0.975 (inactive),0.963 (inactive),0.96 (inactive),0.957 (inactive),0.955 (inactive),0.954 (inactive),0.99 (inactive),0.984 (inactive),0.992 (inactive),1 (inactive),0.989 (inactive),1 (inactive)
COc1nc(OCc2cccc(-c3ccccc3)c2C)ccc1CNCCNC(C)=O [PD-1/PD-L1 inhibitor 2],1.01 (inactive),0.96 (inactive),0.968 (inactive),0.99 (inactive),0.951 (inactive),0.928 (inactive),0.99 (inactive),0.983 (inactive),0.956 (inactive),1 (inactive),0.98 (inactive),0.994 (inactive),0.997 (inactive),1.02 (inactive),1.01 (inactive),0.978 (inactive),1 (inactive),0.999 (inactive),1.02 (inactive),0.96 (inactive),1 (inactive),0.984 (inactive),0.959 (inactive),0.944 (inactive),0.985 (inactive),1 (inactive),1.01 (inactive)
Cc1nn(C)c(COc2ccc(N3CCN(S(=O)(=O)N(C)C)CC3)cc2)c1-c1cccc2c(CCCOc3cccc4ccccc34)c(C(=O)O)n(CCN3CCOCC3)c12,0.996 (inactive),1 (inactive),1 (inactive),0.995 (inactive),0.985 (inactive),0.957 (inactive),0.985 (inactive),1.01 (inactive),0.948 (inactive),0.998 (inactive),0.981 (inactive),0.976 (inactive),1.01 (inactive),1.03 (inactive),1.04 (inactive),0.938 (inactive),1.03 (inactive),1.03 (inactive),,,,,,,,,
CN(C)CCCCC(=O)Nc1ccc(NC(=S)NC(=O)c2ccc(C(C)(C)C)cc2)cc1 [Tenovin-6],0.978 (inactive),0.97 (inactive),0.94 (inactive),1 (inactive),0.991 (inactive),0.973 (inactive),1.01 (inactive),1.03 (inactive),0.875 (inactive),0.99 (inactive),0.965 (inactive),0.966 (inactive),0.947 (inactive),0.912 (inactive),0.879 (inactive),0.958 (inactive),1 (inactive),1.01 (inactive),,,,,,,,,
